# Experiments:
# Conditions in all cases: concentration: 1 μM, replicates: in singlicate; n = 1
# MTOR = system: MTOR
# MUSK = system: MUSK
# MYLK2 = system: MYLK2
# MYLK4 = system: MYLK4
# MYLK = system: MYLK
# MYO3A = system: MYO3A
# MYO3B = system: MYO3B
# NDR1 = system: T1, NDR1
# T1 construct: gene STK38
# NDR2 = system: NDR2
# NEK10 = system: NEK10
# NEK11 = system: NEK11
# NEK1 = system: NEK1
# NEK2 = system: NEK2
# NEK3 = system: NEK3
# NEK4 = system: NEK4
# NEK5 = system: NEK5
# NEK6 = system: NEK6
# NEK7 = system: NEK7
# NEK9 = system: NEK9
# NIK = system: T2, NIK
# T2 construct: gene MAP3K14
# 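Also: KINOMEscan kinase panel screen.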
Compound,%Inh (MTOR),%Inh (MUSK),%Inh (MYLK2),%Inh (MYLK4),%Inh (MYLK),%Inh (MYO3A),%Inh (MYO3B),%Inh (NDR1),%Inh (NDR2),%Inh (NEK10),%Inh (NEK11),%Inh (NEK1),%Inh (NEK2),%Inh (NEK3),%Inh (NEK4),%Inh (NEK5),%Inh (NEK6),%Inh (NEK7),%Inh (NEK9),%Inh (NIK)
Nc1n[nH]c2cnc(-c3ccccc3)cc12 [SB-642124],14%,99.9%,6%,69%,3%,8%,0%,20%,0%,47%,3%,0%,0%,79%,12%,96.5%,0%,0%,0%,10%
COC(=O)Nc1nc2ccc(Oc3ccc(NC(=O)Nc4cc(C(F)(F)F)ccc4F)cc3)cc2n1C.Cl [GW692089],28%,98.5%,36%,0%,0%,17%,0%,24%,45%,1%,25%,0%,0%,0%,0%,0%,0%,0%,0%,27%
Fc1ccc(-c2ncn(C3CCNCC3)c2-c2ccnc(Oc3ccc(-c4ccccc4)cc3)n2)cc1 [SB-245391],0%,40%,0%,21%,16%,24%,17%,31%,13%,0%,24%,36%,25%,13%,0%,4%,17%,0%,7%,31%
Cl.NC(=O)c1cccc(Nc2nccc(Nc3ccc(Oc4c(Cl)cccc4Cl)c(Cl)c3)n2)c1 [GW659009],0%,5%,0%,0%,0%,0%,0%,17%,0%,0%,0%,0%,1%,87%,3%,26%,86%,5%,6%,14%
COc1ccc(Nc2nccc(NCCNC(=O)c3cc4ccccc4s3)n2)cc1 [GSK1379896],0%,8%,0%,6%,18%,5%,0%,9%,0%,0%,3%,0%,22%,0%,14%,13%,0%,0%,21%,7%
COc1cccc(C2=C(Nc3ccc(Cl)c(C(=O)O)c3)C(=O)NC2=O)c1 [SB-390769],18%,17%,21%,60%,100%,20%,0%,100%,0%,73%,27%,0%,0%,7%,38%,3%,0%,0%,0%,21%
NCCCC(NC(=O)c1cc(Br)c(-c2ccnc3[nH]ccc23)s1)c1ccccc1.O=C(O)C(F)(F)F.O=C(O)C(F)(F)F (centres unmarked) [GSK1287544],3%,8%,30%,99.6%,23%,0%,0%,95.7%,86%,20%,0%,74%,9%,0%,9%,88%,16%,0%,17%,16%
Cl.Cl.NCC(C(=O)Nc1cc(Br)c(-c2ccnc3[nH]ccc23)s1)c1ccccc1 (centres unmarked) [GSK1269851],26%,1%,56%,99.8%,37%,0%,0%,70%,13%,12%,0%,0%,15%,18%,15%,0%,0%,10%,9%,8%
CNC(=O)c1ccccc1Nc1nc(Nc2ccc(N3CCOCC3)cc2)ncc1Cl.Cl [GSK1576028],8%,74%,74%,99.9%,94%,48%,0%,97.9%,91.3%,24%,85%,86%,89%,93.3%,65%,100%,98.6%,98%,97.7%,36%
Clc1ccc(-c2nn3ncccc3c2-c2ccnc(Nc3ccc4c(c3)OCCO4)n2)cc1 [GW829116],0%,0%,0%,0%,0%,7%,1%,34%,8%,0%,0%,0%,0%,12%,0%,0%,0%,0%,0%,10%

# — paper PMC5540273 (PLoS ONE, 2017)
